{
  "source": "PubChem BioAssay AID602179",
  "about": "(National Center for Advancing Translational Sciences (NCATS), 2012)",
  "note": "Out of some 390,000 compounds screened, about 360 (0.092%) were called active. This excerpt belongs to a sample that is enriched for actives. Values without a mark were called inactive. The call rests on the fitted dose curve; in most records, active means well fitted inhibition curve with a large enough effect; inconclusive means small, poorly fitted or top-dose-only effect; inactive means no such curve, though single readings can be large or run the other way. Potency means the concentration at half of the fitted maximal effect.",
  "data": [
    {"target": "Isocitrate dehydrogenase [NADP] cytoplasmic (Homo sapiens) (UniProt O75874)", "sequence (O75874 whole entry R132H, stated change not applied)": "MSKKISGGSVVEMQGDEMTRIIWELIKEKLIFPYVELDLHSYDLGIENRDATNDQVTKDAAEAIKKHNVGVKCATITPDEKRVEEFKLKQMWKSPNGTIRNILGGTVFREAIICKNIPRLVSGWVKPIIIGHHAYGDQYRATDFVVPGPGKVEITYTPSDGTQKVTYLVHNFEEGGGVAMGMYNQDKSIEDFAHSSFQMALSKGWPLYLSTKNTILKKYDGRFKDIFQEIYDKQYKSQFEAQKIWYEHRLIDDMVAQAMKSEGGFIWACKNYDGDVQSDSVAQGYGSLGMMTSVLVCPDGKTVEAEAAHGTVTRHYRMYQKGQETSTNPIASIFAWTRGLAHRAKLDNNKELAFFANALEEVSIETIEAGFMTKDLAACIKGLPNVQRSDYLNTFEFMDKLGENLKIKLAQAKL", "test": "qHTS for Inhibitors of mutant isocitrate dehydrogenase 1 (IDH1): qHTS; further: nearly all actives have a fitted effect of over 65% in size", "details": "IDH1-R132H enzyme, NADPH consumption, diaphorase/resazurin fluorescence; series mostly up to 76.6 µM; activity change, negative = inhibition: at the top concentration", "description": "Unbiased genomic sequencing for 22 glioma genomes found recurrent mutation of isocitrate dehydrogenase 1 (IDH1) on chromosome 2q33-a gene encoding the cytosolic isoform of IIDH1associated with the tricarboxylic acid cycle (TCA) that catalyzes the oxidative decarboxylation of isocitrate, yielding alpha-ketoglutarate and CO2 via NADP+ to NADPH conversion. Subsequent studies confirmed the recurrent IDH mutations in up to 70% of secondary gliomas and in 10% of AML cases. […] This in effect defines IDH1 as an oncogene, and provides an extraordinary opportunity to discover chemical probes against mutant IDH1 that may translate into much needed new therapies for glioma and AML patients. […] NIH Chemical Genomics Center [NCGC] NIH Molecular Libraries Probe Centers Network [MLPCN] MLPCN Grant: DA032129 Assay Submitter (PI): Lenny Dang, Agios Pharmaceuticals\nIDH1-R132H (0.5 ug/mL) was dispensed into black, solid-bottom 1536-well plates at 3 uL/well in 20 mM Tris-HCl (pH 7.5), 150 mM NaCl, 10 mM MgCl2, 4 mM beta-ME, and 0.05% protease-free BSA. Then, 23 nL of compounds or DMSO were delivered to each well using a pin tool. A pre-read was run on the Viewlux to identify fluorescent compounds (540 nm excitation filter, 598 nm emission filter, bodipy mirror and 2 second exposure). After 30 minutes of incubation with compound, 3 uL of substrate mix were dispensed (0.016 mM NADPH, 2 mM alpha-KG, 20 mM Tris-HCl (pH 7.5), 150 mM NaCl, 10 mM MgCl2, and 0.05% protease-free BSA). Plates were spun for 1 min at 1000xg and incubated at room temperature for 80 min. Then 1.5 uL of each detection reagent component for the coupling system were added (0.12 mg/mL diaphorase and 0.072 mM resazurin, each in 20 mM Tris-HCl (pH 7.5), 150 mM NaCl, 10 mM MgCl2, and 0.05% protease-free BSA ) The protein, substrate and two detection components were maintained at 4 °C throughout the screen. Additionally, the substrate and resazurin reagents were protected from light. The plates were measured on an Envision plate reader for fluorescence signal using a 540 nm excitation filter and 590 nm emission filter with 10 flashes. 1x and 0x (no-enzyme) IDH1-R132H enzyme control were used to normalize %Activity of identified inhibitors; 0x enzyme values corresponded to 100% Activity (full inhibition), while 1x IDH1-R132H enzyme values were used to normalize 0%Activity (no inhibition). Concentration-response curves were fitted to the signals arising from the resulting fluorescence. The concentration-effect curves were then classified based on curve quality (r2), response magnitude and degree of measured activity, and compounds were subsequently categorized based on their curve class. […] Keywords: isocitrate dehydrogenase, IDH1, IDH1-R132H, MLSMR, MLPCN, NIH Roadmap, qHTS, NCGC", "units": {"activity change, negative = inhibition": "%"}, "values": [
      {"smiles": "CCOC(=O)c1c(S(=O)(=O)NCC(=O)Nc2ccc(Cl)c(C(F)(F)F)c2)c(C)n(C)c1C", "activity change, negative = inhibition": 0.73},
      {"smiles": "Cc1ccc(Cl)cc1NC(=O)C(C)n1nnc2sc(-c3ccccc3)cc2c1=O", "note": "(stereo not drawn)", "activity change, negative = inhibition": -9.89},
      {"smiles": "Cc1ccc(CCNC(=O)c2ccc(CNS(=O)(=O)c3ccc(C)cc3)cc2)cc1", "activity change, negative = inhibition": 11.2},
      {"smiles": "COc1ccc(Cl)cc1N(C)C(=O)c1cc2c(=O)oc3ccc(C)cc3c2s1", "activity change, negative = inhibition": 9.62},
      {"smiles": "CN(CC(=O)Nc1cccc(C(F)(F)F)c1)S(=O)(=O)c1cccs1", "activity change, negative = inhibition": 2.99},
      {"smiles": "COc1ccccc1CCNC(=O)c1cccn1-c1nnc(N2CCCCC2)s1", "activity change, negative = inhibition": 13.2},
      {"smiles": "CCOc1cc(-c2nnc(SCC(=O)NC3CCCC3)nc2-c2ccc(OC)c(OCC)c2)ccc1OC", "activity change, negative = inhibition": -5.74},
      {"smiles": "COc1ccc(CNC(=O)CSc2nc3ccccc3nc2Cc2ccccc2)cc1", "activity change, negative = inhibition": 10.4},
      {"smiles": "Cc1ccc(-c2nn(CCC(=O)Nc3ccc(OC(F)(F)F)cc3)c(=O)c3ccccc23)cc1", "activity change, negative = inhibition": -1.17},
      {"smiles": "O=C(Cn1c(=O)n(-c2ccc(F)cc2)c(=O)c2sc3ccccc3c21)NC1CCCC1", "activity change, negative = inhibition": 5.77},
      {"smiles": "Cn1c(=O)nc2n(-c3ccc(Br)cc3)c3cccc(Cl)c3cc-2c1=O", "activity change, negative = inhibition": -1.36},
      {"smiles": "CCCCOc1ccc(CN2C(=O)C(=O)c3cc(Br)cc(C)c32)cc1OC", "Potency": "28.2 µM (active)"},
      {"smiles": "Cc1ccccc1CNC(=O)CCc1cn(Cc2ccccc2C)c2ccccc12", "activity change, negative = inhibition": 0},
      {"smiles": "Cc1ccccc1CCNC(=O)C1CCN(c2nc3ccccc3nc2C(F)(F)F)CC1", "activity change, negative = inhibition": 4.43},
      {"smiles": "Cn1c(COc2ccc(Cl)cc2)nc2ccccc2c1=O", "Potency": "52.1 µM (active)"},
      {"smiles": "O=S(=O)(c1ccc(Br)cc1)c1nnn2c1nc(N1CCOCC1)c1sccc12", "activity change, negative = inhibition": 7.56},
      {"smiles": "Cc1ccc(CNC(=O)CSc2c3c(nc4cc(Cl)ccc24)CCCC3)cc1", "activity change, negative = inhibition": 12.5},
      {"smiles": "CCCCN(CC)CCCNC(=O)c1nn(C)c2c1CSc1ccccc1-2", "activity change, negative = inhibition": -11.4},
      {"smiles": "CCn1c(=O)cc(OCC(=O)Nc2cc(Cl)c(OC)cc2OC)c2ccccc21", "activity change, negative = inhibition": -5.22},
      {"smiles": "CCn1cc(C(=O)N(C)Cc2ccccc2)c(=O)c2cc(S(=O)(=O)N3CCCCCC3)ccc21", "activity change, negative = inhibition": 3.18},
      {"smiles": "COc1cc2nc(SCC(=O)Nc3ccccc3F)n3nc(-c4ccccc4)nc3c2cc1OC", "activity change, negative = inhibition": 0},
      {"smiles": "CC1CN(C(=O)N2CCC(C(=O)NCc3cccs3)CC2)c2ccccc2O1", "note": "(stereo not drawn)", "activity change, negative = inhibition": 13.4},
      {"smiles": "COc1ccc2c(C)c(CCC(=O)NCc3ccc(OC)c(OC)c3)c(=O)oc2c1", "activity change, negative = inhibition": 9.73},
      {"smiles": "Cc1ccc(CN2CCC(CNC(=O)c3cnn(-c4ccc(C)cc4)c3C3CCN(C(=O)OC(C)(C)C)CC3)CC2)cc1", "activity change, negative = inhibition": 0.407},
      {"smiles": "CCCCn1c(CNC(=O)C23CC4CC(CC(C4)C2)C3)nnc1SCC(=O)Nc1ccc(C)cc1", "activity change, negative = inhibition": -2.28},
      {"smiles": "Cc1nn(-c2nc(-c3ccccc3)cc(C(F)(F)F)n2)c(C)c1Cl", "activity change, negative = inhibition": -2.85},
      {"smiles": "Cc1ccc(C)c(Cn2c(C)c(CNCc3ccc(F)cc3)c(C(=O)O)c2C)c1", "activity change, negative = inhibition": -3.26},
      {"smiles": "COc1cc(OC)c(N(C)C(=O)c2cc3c(=O)oc4ccccc4c3s2)cc1Cl", "activity change, negative = inhibition": -4.35},
      {"smiles": "CCC1(C)CC(=O)c2c(ccc3oc(C(=O)Nc4ccc(C(C)=O)cc4)c(C)c23)O1", "note": "(stereo not drawn)", "activity change, negative = inhibition": 15.7},
      {"smiles": "O=C(C1CC1)N1CCc2cc(Br)cc(S(=O)(=O)N3CCN(c4ccccc4F)CC3)c21", "activity change, negative = inhibition": -11},
      {"smiles": "COc1ccc(Cl)cc1NC(=O)CCn1c(=O)c2cccn2c2ccccc21", "activity change, negative = inhibition": 15.1},
      {"smiles": "CCOc1ccc(NC(=O)C(=O)NCCc2csc3nc(-c4ccccc4F)nn23)cc1", "activity change, negative = inhibition": -15.9},
      {"smiles": "COc1ccccc1OCCCn1c(-c2ccc(Cl)cc2)nc2ccccc2c1=O", "activity change, negative = inhibition": -10.3},
      {"smiles": "COc1ccc(C)cc1NC(=O)COCc1cc(-c2cccs2)on1", "activity change, negative = inhibition": 11},
      {"smiles": "CCCCc1nn2c(=O)cc(COC(=O)c3ccccc3NC(=O)C(C)(C)C)nc2s1", "activity change, negative = inhibition": -4.52},
      {"smiles": "Cc1c(NC(=O)Cc2ccccc2)cccc1-c1nc2cccnc2s1", "activity change, negative = inhibition": 0},
      {"smiles": "CCN(CCCNC(=O)Cn1ncc2c3ccccc3n(C)c2c1=O)Cc1ccccc1", "activity change, negative = inhibition": 1.64},
      {"smiles": "CCc1ccccc1NC(=O)Cc1ccc(NC(=O)N2CCCCc3ccccc32)cc1", "activity change, negative = inhibition": 9.63},
      {"smiles": "CCOC(=O)c1ccc(NC(=O)Cn2c(=O)cc(C)c3c(C)nn(-c4cccc(F)c4)c32)cc1", "activity change, negative = inhibition": 2.76},
      {"smiles": "O=C(NC1CC(=O)N(c2ccc(F)cc2)C1)C1CCCCC1", "note": "(stereo not drawn)", "activity change, negative = inhibition": 2.04},
      {"smiles": "Cc1cc(C)cc(OCC(=O)Nc2nc(-c3ccc(F)cc3)ns2)c1", "activity change, negative = inhibition": -3.14},
      {"smiles": "CCCn1c2ccccc2c2cnn(CC(=O)N(CC)c3cc(C)ccc3C)c(=O)c21", "activity change, negative = inhibition": -8.48},
      {"smiles": "CCOc1ccc(Nc2oc(/C=C/c3ccc(F)cc3)nc2C#N)cc1", "activity change, negative = inhibition": 0},
      {"smiles": "CCCc1nn2c(=O)cc(COC(=O)c3ccc(NC(=O)C(C)Oc4ccccc4)cc3)nc2s1", "note": "(stereo not drawn)", "activity change, negative = inhibition": -1.97},
      {"smiles": "Cc1ccc(CNS(=O)(=O)c2ccc(C(=O)N(C)C)s2)cc1", "activity change, negative = inhibition": 0.733},
      {"smiles": "CCOc1ccc(N(CC)S(=O)(=O)N2CCCC(C(=O)NCc3ccc(SC)cc3)C2)cc1", "note": "(stereo not drawn)", "activity change, negative = inhibition": -6.03},
      {"smiles": "O=C(CCn1c(=O)c2sccc2n(Cc2ccc(F)cc2)c1=O)NCc1ccc2c(c1)OCO2", "activity change, negative = inhibition": -5.74},
      {"smiles": "O=C(Nc1nc2c(s1)CCCC2)c1ccccc1F", "activity change, negative = inhibition": 5.05},
      {"smiles": "COc1cc(C(=O)NCCc2csc3nc(-c4ccccc4C)nn23)cc(OC)c1OC", "activity change, negative = inhibition": -17.5},
      {"smiles": "Cc1ccc(CNC(=O)CSc2c(C)cnc3c2c(=O)n(C)c(=O)n3C)cc1", "activity change, negative = inhibition": -5.79},
      {"smiles": "COc1ccc(-c2nc(Cn3c(=O)cc(C)c4c(C)nn(-c5ccccc5)c43)c(C)o2)cc1OC", "activity change, negative = inhibition": 14.5},
      {"smiles": "Cc1nc2sc(C)c(C)n2c(=O)c1S(=O)(=O)NCCc1ccc(Cl)cc1", "activity change, negative = inhibition": 6.87},
      {"smiles": "COc1ccc(-c2onc(C)c2C)cc1S(=O)(=O)NCC1CCN(Cc2cccc(F)c2)CC1", "activity change, negative = inhibition": 1.7},
      {"smiles": "CCNS(=O)(=O)c1ccc(NC(=O)CSc2nc(-c3ccco3)cc(C(F)(F)F)n2)cc1", "activity change, negative = inhibition": -11.6},
      {"smiles": "O=C(NCc1ccccc1)c1ccc2c(c1)nc1n2CCCCC1", "activity change, negative = inhibition": -2.7},
      {"smiles": "COc1ccc(/C=C/c2nc(C#N)c(NCc3ccc(F)cc3)o2)cc1OC", "activity change, negative = inhibition": 4.01},
      {"smiles": "O=C1Cc2cc(S(=O)(=O)Nc3ccc(OC(F)(F)F)cc3)cc3c2N1CCC3", "activity change, negative = inhibition": 9.9},
      {"smiles": "CCOc1ccc2nc(N3CCC(C(=O)Nc4cc(C)ccc4C)CC3)sc2c1", "activity change, negative = inhibition": -5.67}
    ]}
  ]
}
